Test results published in PubChem BioAssay (Tox21).
Results filed as inconclusive are left out. The source made the active and inactive calls. Unless noted, the call rests on the fitted dose curve; in most records, active means well fitted curve in the direction sought with a large enough effect in the repeat runs; inconclusive means weak or mixed curves; inactive means no such curve, though single readings can be large; an effect the other way counts as inactive or inconclusive.

How the values were obtained:
[1] = qHTS assay to identify aromatase inhibitors - cell viability counter screen (AID 743084);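 further: cells stimulated with testosterone during compound exposure; nearly all actives have a fitted effect of over 55% in size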
[2] = qHTS assay to identify small molecule that activate the aryl hydrocarbon receptor (AhR) signaling pathway - cell viability counter screen (AID 743086);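 further: HepG2 liver cells carrying the AhR DRE luciferase reporter; series mostly up to about 70 µM; nearly all actives have a fitted effect of over 45% in size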
Outline: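 HepG2-AhR-luc (HG2L7.5c1) cells, 4000/well, were preincubated 5 h at 37C, exposed to compound in qHTS format for 24 hr at 37C, then given CellTiter-Fluor for 30 min; viability was read as fluorescence in the reporter wells.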

[3] = target: Peroxisome proliferator-activated receptor gamma (Homo sapiens) (UniProt P37231); test: qHTS assay to identify small molecule agonists of the peroxisome proliferator-activated receptor gamma (PPARg) signaling pathway (AID 743094; active means well fitted activation curve with a large enough effect in the signal ratio in the repeat runs, not every such curve was filed as active; the % refers to the signal ratio)
Outline: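 Stably transfected HEK293H cells (GeneBLAzer PPARg UAS-bla) were incubated with test substances for 17 h at 37C after a 5 h pre-incubation; beta-lactamase activity was then detected by FRET substrate fluorescence.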

[4] = target: Peroxisome proliferator-activated receptor gamma (Homo sapiens) (UniProt P37231); test: qHTS assay to identify small molecule antagonists of the peroxisome proliferator-activated receptor gamma (PPARg) signaling pathway (AID 743191; calls by dose curve; further: series mostly up to about 63 µM; nearly all actives have a fitted effect of over 30% in size)
Outline: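 GeneBLAzer PPARg UAS-bla HEK293H cells carrying a UAS-driven beta-lactamase reporter were plated at 3000 cells/well, preincubated 5 h at 37C, then given compound for 17 h at 37C; LiveBLAzer B/G FRET substrate was read after 1 h at room temperature.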

[5] = qHTS assay to identify small molecule antagonists of the peroxisome proliferator-activated receptor gamma (PPARg) signaling pathway - cell viability counter screen (AID 743194); further: nearly all actives have a fitted effect of over 55% in size
Outline: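 PPARg-UAS-bla HEK293H cells were plated, rested 5 h at 37 C, then treated with compounds plus rosiglitazone (50 nM final) for 17 h at 37 C; viability was then read by CellTiter-Glo luminescence after 30 min at room temperature.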

[6] = qHTS assay for small molecule agonists of the antioxidant response element (ARE) signaling pathway (AID 743202; active means well fitted activation curve with a large enough effect in the signal ratio in the repeat runs, not every such curve was filed as active; the % refers to the signal ratio)
Outline: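 Read-out: LiveBLAzer B/G FRET substrate fluorescence after 2 h at room temperature, following 16 h compound treatment at 37 C of HepG2 cells carrying an ARE-driven beta-lactamase reporter.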

[7] = qHTS assay for small molecule activators of the heat shock response signaling pathway - cell viability counter screen (AID 743209); further: nearly all actives have a fitted effect of over 50% in size; further: potency means the concentration at half of the fitted maximal effect
Outline: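 Quantitative HTS format, Tox21 10K library. HeLa cells carrying an HSE-driven beta-lactamase reporter were treated 5 h at 37 C, then assessed for viability by CellTiter-Glo luminescence.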

[8] = qHTS assay for small molecule activators of the heat shock response signaling pathway (AID 743210; active means well fitted activation curve with a large enough effect in the signal ratio in the repeat runs, with a control signal flat, not every such curve was filed as active; the % refers to the signal ratio; further: series mostly up to about 63 µM)
Outline: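 HSE-bla HeLa cells (beta-lactamase reporter under heat shock response elements) were exposed to compounds for 5 h at 37 C, then loaded with LiveBLAzer B/G FRET substrate for 2.5 h at room temperature before fluorescence reading.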

[9] = target: Peroxisome proliferator-activated receptor delta (Homo sapiens) (UniProt Q03181); test: qHTS assay to identify small molecule agonists of the peroxisome proliferator-activated receptor delta (PPARd) signaling pathway (AID 743212; calls by dose curve)
Outline: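 GeneBLAzer PPARd UAS-bla HEK293H cells (beta-lactamase reporter under UAS control), plated and rested 5 h at 37 C, then exposed to compounds in DMSO at 37 C; LiveBLAzer B/G FRET substrate added, 2 h room temperature, fluorescence read.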

[10] = qHTS assay to identify small molecule antagonists of the peroxisome proliferator-activated receptor delta (PPARd) signaling pathway - cell viability counter screen (AID 743213); further: nearly all actives have a fitted effect of over 50% in size
Outline: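 Agonist-stimulated (L165041, 300 nM final) HEK293H PPARd UAS-bla cells are exposed to compounds for 17 h at 37 C, and ATP-based luminescence (CellTiter-Glo) from the same wells reports cytotoxicity.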

[11] = target: Peroxisome proliferator-activated receptor delta (Homo sapiens) (UniProt Q03181); test: qHTS assay to identify small molecule antagonists of the peroxisome proliferator-activated receptor delta (PPARd) signaling pathway (AID 743215; active means well fitted inhibition curve with a large enough effect in the signal ratio in the repeat runs, not every such curve was filed as active; the % refers to the signal ratio; further: series mostly up to about 62 µM)
Outline: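 Antagonist-mode beta-lactamase reporter screen: HEK293H cells with UAS-bla under PPARd control, stimulated by 300 nM L165041 (final) alongside test compound for 17 h at 37 C, then FRET fluorescence after 2 h substrate incubation.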

[12] = qHTS assay to identify small molecule agonists of the farnesoid-X-receptor (FXR) signaling pathway - cell viability counter screen (AID 743218); further: nearly all actives have a fitted effect of over 45% in size
Outline: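 In GeneBLAzer FXR-UAS-bla HEK 293T cells, compounds act for 16 h at 37 C. Cell viability is then scored in the reporter wells by CellTiter-Glo, 30 min at RT, luminescence.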

[13] = qHTS assay for small molecule agonists of the antioxidant response element (ARE) signaling pathway - cell viability counter screen (AID 743203; calls by dose curve; further: nearly all actives have a fitted effect of over 55% in size)
Outline: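 Cells (ARE-bla HepG2, 2,000/well) receive DMSO-dissolved compounds after a 5 hrs rest. Plates incubate 16 hrs at 37C/5% CO2. CellTiter-Glo luminescence is then recorded after 30 min at room temperature.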

[14] = qHTS assay to identify small molecule agonists of the peroxisome proliferator-activated receptor delta (PPARd) signaling pathway - cell viability counter screen (AID 743211); further: nearly all actives have a fitted effect of over 55% in size
Outline: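 Viability was measured as CellTiter-Glo luminescence (30 min, room temperature) in the same wells as the beta-lactamase readout. GeneBLAzer PPARd UAS-bla HEK293H cells received compound after 5 h plating and were incubated 17 h at 37 C.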

[15] = qHTS assay to identify small molecule antagonists of the farnesoid-X-receptor (FXR) signaling pathway - cell viability counter screen (AID 743221; active means well fitted cell-killing curve with a large enough effect in the repeat runs, not every such curve was filed as active; further: nearly all actives have a fitted effect of over 50% in size)
Outline: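 Cytotoxicity counter screen run in the FXR-bla reporter wells: HEK 293T cells exposed to compound with 50 uM (final) chenodeoxycholic acid for 16 h, 37 C, then viability measured by CellTiter-Glo luminescence after 30 min, room temperature.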

[16] = target: Vitamin D3 receptor (Homo sapiens) (UniProt P11473); test: qHTS assay to identify small molecule agonists of the vitamin D receptor (VDR) signaling pathway (AID 743222; calls by dose curve)
Outline: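 Agonist activity measured in VDR-bla reporter cells. Exposure 16 h, 37C, 5% CO2; detection by B/G FRET substrate, 2 h RT.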

[17] = target: Bile acid receptor (Homo sapiens) (UniProt Q96RI1); test: qHTS assay to identify small molecule antagonists of the farnesoid-X-receptor (FXR) signaling pathway (AID 743217; active means well fitted inhibition curve with a large enough effect in the signal ratio in the repeat runs, not every such curve was filed as active; the % refers to the signal ratio)
Outline: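 Beta-lactamase reporter under UAS control in HEK 293T cells; compound exposure 16 h at 37 °C in the presence of chenodeoxycholic acid (50 uM final); signal from B/G FRET substrate after 2 h at room temperature.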

[18] = target: Bile acid receptor (Homo sapiens) (UniProt Q96RI1); test: qHTS assay to identify small molecule agonists of the farnesoid-X-receptor (FXR) signaling pathway (AID 743220; active means well fitted activation curve with a large enough effect in the signal ratio in the repeat runs, not every such curve was filed as active; the % refers to the signal ratio)
Outline: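 Beta-lactamase reporter under UAS control in GeneBLAzer FXR HEK 293T cells (5000/well) measured with LiveBLAzer FRET substrate after 2 h at room temperature. Compound exposure lasted 16 h at 37C.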

[19] = target: Vitamin D3 receptor (Homo sapiens) (UniProt P11473); test: qHTS assay to identify small molecule antagonists of the vitamin D receptor (VDR) signaling pathway (AID 743223; active means well fitted inhibition curve with a large enough effect in the signal ratio in the repeat runs, not every such curve was filed as active; the % refers to the signal ratio)
Outline: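 Antagonist mode: compound added to VDR-bla cells alongside agonist 1alpha,25-dihydroxyvitamin D3 (3 nM final), incubation 16 h at 37C. Read-out is LiveBLAzer FRET fluorescence, 2 h at room temperature.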

Measured: Potency

Chain of Peroxisome proliferator-activated receptor delta (Homo sapiens) (Q03181 whole entry, looked up): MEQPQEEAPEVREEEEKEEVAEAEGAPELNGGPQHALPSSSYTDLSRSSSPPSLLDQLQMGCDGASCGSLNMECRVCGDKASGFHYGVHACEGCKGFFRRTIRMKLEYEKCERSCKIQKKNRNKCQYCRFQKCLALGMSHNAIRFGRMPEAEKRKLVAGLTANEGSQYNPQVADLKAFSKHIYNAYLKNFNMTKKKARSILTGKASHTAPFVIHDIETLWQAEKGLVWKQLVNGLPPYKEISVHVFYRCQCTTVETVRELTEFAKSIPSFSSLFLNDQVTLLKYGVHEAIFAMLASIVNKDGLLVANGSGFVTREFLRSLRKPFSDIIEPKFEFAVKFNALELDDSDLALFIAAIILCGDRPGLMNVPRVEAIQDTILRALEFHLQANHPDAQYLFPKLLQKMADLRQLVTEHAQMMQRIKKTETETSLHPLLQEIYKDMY
Chain of Vitamin D3 receptor (Homo sapiens) (P11473 whole entry, looked up): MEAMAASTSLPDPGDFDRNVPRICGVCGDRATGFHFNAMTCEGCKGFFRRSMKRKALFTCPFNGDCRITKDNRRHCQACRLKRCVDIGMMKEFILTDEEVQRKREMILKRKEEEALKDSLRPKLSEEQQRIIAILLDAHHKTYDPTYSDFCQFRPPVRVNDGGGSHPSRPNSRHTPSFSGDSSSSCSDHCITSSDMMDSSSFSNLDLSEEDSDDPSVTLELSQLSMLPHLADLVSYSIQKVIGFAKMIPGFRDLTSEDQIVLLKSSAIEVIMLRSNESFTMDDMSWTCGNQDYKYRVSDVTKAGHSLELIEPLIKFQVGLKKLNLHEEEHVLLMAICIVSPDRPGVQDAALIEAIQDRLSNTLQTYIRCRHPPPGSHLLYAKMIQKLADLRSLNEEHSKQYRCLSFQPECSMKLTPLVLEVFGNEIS
Chain of Peroxisome proliferator-activated receptor gamma (Homo sapiens) (P37231 whole entry, looked up): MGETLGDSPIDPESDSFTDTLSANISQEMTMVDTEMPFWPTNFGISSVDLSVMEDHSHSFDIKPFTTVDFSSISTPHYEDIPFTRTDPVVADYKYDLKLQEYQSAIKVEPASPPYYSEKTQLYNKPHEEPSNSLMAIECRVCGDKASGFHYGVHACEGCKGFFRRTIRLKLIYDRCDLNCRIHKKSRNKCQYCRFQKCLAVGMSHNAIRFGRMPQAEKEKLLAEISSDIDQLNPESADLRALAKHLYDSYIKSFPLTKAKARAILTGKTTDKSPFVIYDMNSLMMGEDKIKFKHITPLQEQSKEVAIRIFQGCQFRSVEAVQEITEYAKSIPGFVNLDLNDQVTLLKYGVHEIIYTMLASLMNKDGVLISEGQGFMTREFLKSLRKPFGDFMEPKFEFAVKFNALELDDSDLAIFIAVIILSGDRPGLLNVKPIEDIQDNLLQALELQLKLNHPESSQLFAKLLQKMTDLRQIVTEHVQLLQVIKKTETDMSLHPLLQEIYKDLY
Chain of Bile acid receptor (Homo sapiens) (Q96RI1 whole entry, looked up): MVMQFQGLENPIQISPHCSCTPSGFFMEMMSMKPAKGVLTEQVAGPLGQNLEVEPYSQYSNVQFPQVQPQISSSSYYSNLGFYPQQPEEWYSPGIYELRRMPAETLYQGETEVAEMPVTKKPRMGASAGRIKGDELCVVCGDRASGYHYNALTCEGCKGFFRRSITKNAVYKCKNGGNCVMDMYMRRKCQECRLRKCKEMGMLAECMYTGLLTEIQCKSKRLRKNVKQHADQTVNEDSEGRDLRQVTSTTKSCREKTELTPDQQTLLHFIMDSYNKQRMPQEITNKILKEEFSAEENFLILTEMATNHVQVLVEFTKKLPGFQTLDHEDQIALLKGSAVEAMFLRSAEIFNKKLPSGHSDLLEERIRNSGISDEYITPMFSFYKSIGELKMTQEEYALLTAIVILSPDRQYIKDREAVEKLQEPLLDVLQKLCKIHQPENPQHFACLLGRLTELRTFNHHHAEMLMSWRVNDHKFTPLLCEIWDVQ

COc1nc(N)nc2nc[nH]c12
not listed: [13] | [14] | [15] | [16] | [17] | [18] | [19]
inactive: all other assays above

c1ccc2cnccc2c1
not listed: [6] | [8] | [11] | [12] | [17] | [18] | [19]
inactive: all other assays above

CCCC(=O)OCCC(C)CCC=C(C)C (stereo not drawn)
active: [7] 49 µM
not listed: [4] | [8] | [16] | [17] | [18] | [19]
inactive: all other assays above

Cc1ccccc1C(N)=O
not listed: [4] | [8] | [16] | [19]
inactive: all other assays above

N#CCC(=O)NN
not listed: [6] | [8] | [13] | [15] | [17] | [18] | [19]
inactive: all other assays above

CC(O)CC(C)O (stereo not drawn)
not listed: [8] | [12]
inactive: all other assays above

CC(=O)OC(C)=O
not listed: [8] | [9] | [11] | [12] | [17] | [18]
inactive: all other assays above

CCCCCc1cccc(=O)o1
not listed: [4] | [6] | [19]
inactive: all other assays above

Cc1c(C(=O)c2c[nH]n(C)c2=O)ccc(S(C)(=O)=O)c1C1=NOCC1
not listed: [8] | [11] | [13] | [17] | [18] | [19]
inactive: all other assays above

COC(=O)c1cccc(Cl)c1
not listed: [12] | [14]
inactive: all other assays above

O/N=C/C=N/O
not listed: [4] | [17] | [18]
inactive: all other assays above

Cc1cccc(Cl)c1
not listed: [4] | [12] | [13] | [16] | [19]
inactive: all other assays above

COC(C)(OC)OC
not listed: [4] | [17] | [18]
inactive: all other assays above

CC(C)CCOC(=O)c1ccccc1
not listed: [4] | [12] | [13] | [15] | [17]
inactive: all other assays above

N#Cc1ccccc1O
not listed: [4]
inactive: all other assays above

O=C1NC(c2ccccc2)(c2ccccc2)C(=O)N1COP(=O)(O)O
inactive: [5] | [6] | [13] | [7] | [14] | [10] | [18] | [15] | [16] | [19]
